# V-ATPase pHluor: yeast V-ATPase proton transport regulation by pHLuorin; S. cerevisiae, pHLuorin cytosolic pH fluorescence; response, % at 10 µM; hit rate 0.37% among 350,000; in the data active = response mostly above about 7.3%, no sharp cut-off; inactive = mostly below about 5.4%; also: actives read high
# tim23-1 inh: growth inhibitors of tim23-1 mutant yeast | S. cerevisiae tim23-1 growth, BacTiter-Glo luminescence, 24 h | inhibition, % at 20 µM | hit rate 1.3% among 330,000 | AID 463212;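 active = growth inhibition of the mutant yeast at or above 50%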;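 also: temperature-sensitive mutant grown at 25 °C; plate controls were DMSO-treated mutant yeast for no effect and medium wells lacking yeast for full effect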
# NALP3 yeast inh: inhibitors of NALP3 inflammasome in yeast; Yeast reconstituted NLRP3/ASC/caspase-1, beta-gal luminescence, 24 h; inhibition, % at 10 µM; hit rate 0.39% among 330,000; AID 2825;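 active = inhibition of 50% or more; inactive = inhibition below 50%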;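 also: plate controls were induced DMSO wells for no effect and uninduced yeast grown without galactose for full effect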
# tim10-1 inh: tim10-1 yeast growth inhibition; S. cerevisiae tim10-1 ts strain growth, BacTiter-Glo, 24 h; inhibition, % at 20 µM; hit rate 2.2% among 330,000; AID 463190;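 active = inhibition of at least 40%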;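 also: mutant grown at 25 °C; 0% = DMSO wells with yeast and 100% = wells holding no yeast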
# NALP1 inh: inhibitors of NALP1 inflammasome in yeast. AID 2071. hit rate 0.61% among 280,000. inhibition, % at 10 µM. S. cerevisiae NALP1/ASC/caspase-1 growth, X-gal OD620, 72 h; in the data active = inhibition mostly above about 24%, no sharp cut-off; inactive = mostly below about 32%
# TIM10 inh: inhibits growth of TIM10 yeast strain; S. cerevisiae TIM10 strain growth, BacTiter-Glo luminescence, 24 h; inhibition, % at 10 µM; hit rate 1.4% among 330,000; AID 463195;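 active = inhibition of 40% or more at the single tested concentration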;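 also: wild-type TIM10 isogenic control strain grown at permissive 25 °C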
# NALP3 yeast conf: confirmation of NALP3 inhibitors in yeast. shares compounds with NALP3 yeast inh. yeast expressing human NALP3, luminescence. inhibition, % at 10 µM. hit rate 81% among 1,300. AID 435006; in the data active = inhibition above about 48%
# Casp1 ASC ctr: counter-screen for NALP3 inhibitors: yeast caspase-1-ASC. shares compounds with NALP3 yeast inh. yeast expressing Caspase-1-ASC, luminescence counter screen. inhibition, % at 10 µM. hit rate 66% among 1,000
# NALP3 retest: retest-confirmed inhibitor of NALP3 in yeast; shares compounds with NALP3 yeast inh; hit rate 53% among 1,000; yeast expressing human NALP3, luminescence read-out; inhibition, % at 10 µM; AID 488794
# tim10-1 conf: confirmation of tim10-1 mutant yeast growth inhibitors. shares compounds with tim10-1 inh. S. cerevisiae tim10-1 ts strain growth, BacTiter-Glo, 24 h. inhibition, % at 20 µM. hit rate 56% among 7,400;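 active = inhibition of yeast growth at or above a set limit in either of two repeat tests at 20 µM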;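 also: tim10-1 mutant grown at permissive 25 °C to find synthetic lethal compounds; 0% = DMSO yeast wells and 100% = medium wells without yeast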
# TIM10 conf: confirmation of TIM10 yeast growth inhibitors; S. cerevisiae tim10 strain growth, BacTiter-Glo luminescence, 24 h; hit rate 63% among 4,600; shares compounds with TIM10 inh; inhibition, % at 10 µM;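 active = inhibition of yeast growth at or above a set limit in either of two replicates at 10 µM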;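 also: this counterscreen used the strain with wild-type TIM10; 0% = yeast with DMSO and 100% = medium wells lacking yeast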
# * = called active by the depositor; . = not tested or not shown. Shown are actives, neighbours in structure and some others; about 4.2% of the full set was active somewhere. Rule as the data show it, unless noted: active = inhibition above about 50%; inactive = the rest.
SMILES,V-ATPase pHluor,tim23-1 inh,NALP3 yeast inh,tim10-1 inh,NALP1 inh,TIM10 inh,NALP3 yeast conf,Casp1 ASC ctr,NALP3 retest,TIM10 conf,others
C[C@@H]1CN([C@@H](C)CO)C(=O)CCCn2nncc2CO[C@H]1CN(C)Cc1ccc2c(c1)OCO2,-3,.,.,.,.,.,.,.,.,.,
O=CC1=C(c2ccccc2)Oc2ccccc2O1,-3,23,68*,22,52*,78*,64*,75*,85*,79*,
CC1=NNC(=O)/C1=C\c1cn(-c2ccccc2)nc1-c1cccs1,4,19,54*,19,65*,88*,74*,.,.,84*,
Cc1ccc(/C=C/C(=O)OC(C)C(=O)Nc2ccc(Cl)cn2)o1 (stereo unspecified),5,18,16,19,23,1,.,.,.,.,
COc1c[nH]n(C2CCCCC2)c(=O)c1=O,-3,40,57*,23,18,40*,77*,59*,67*,23,
O=C(/C=C/c1c(F)cccc1Cl)c1ccc(O)cc1,-56,-35,91*,-151,8,74*,87*,58*,47,62*,
O=C(O)c1cc(S(=O)(=O)NCC2COc3ccccc3O2)ccc1Cl (stereo unspecified),2,-9,7,-20,.,6,.,.,.,.,
Cn1cnc2nc3n(c2c1=O)CCC3,-2,11,3,4,.,-12,.,.,.,.,
Cc1cc(C)cc(C(=O)/C=C2\NC(=O)CS2)c1,-1,43,66*,20,0,50*,77*,80*,71*,34*,
CCOC(=O)c1cc(C(=O)c2cccs2)n2ccc(C(C)=O)cc12,-3,4,54*,16,21,50*,51*,52*,47,36*,
Cc1ccc(C(C)C)c(OCC(=O)Nc2sc3c(c2C#N)CC(C)(C)NC3(C)C)c1,3,37,32,11,27,31,.,.,.,.,
O=C(NCCCN1CCOCC1)c1c(O)c2cc(Br)cc(Br)c2[nH]c1=O,5,46,63*,51*,-8,67*,81*,31,39,74*,tim10-1 conf=47*
COc1ccccc1NC(=O)CSCc1ccc([N+](=O)[O-])cc1,12,38,65*,34,41*,50*,60*,59*,51*,15,
CCn1c(=O)n(CC)c2cc(N3CCCC3)c(NC(=O)c3ccccc3)cc21,-2,22,8,25,12,11,.,.,.,.,
O=C(Nc1nc2c(s1)CCCC2)c1cccs1,1,6,50*,44*,16,44*,55*,88*,72*,12,tim10-1 conf=30*
Cc1sc2ncnc(Sc3nnnn3-c3ccc(Cl)cc3)c2c1C,3,1,16,27,-46,13,.,.,.,.,
Cc1ccc(-n2nc(C)c3c(C)c(CCC(=O)NCc4ccco4)c(C)nc32)cc1,-2,30,20,23,8,11,.,.,.,.,
CCOc1ccc(C2C3=C(CCCC3=O)Nc3nc(C(F)(F)F)nn32)cc1OC (stereo unspecified),4,23,-3,-3,5,7,.,.,.,.,
Cc1c(/C(O)=C2/C(=O)C(=O)N(Cc3cccnc3)C2c2cccs2)cnn1-c1ccccc1 (stereo unspecified),0,12,0,14,11,2,.,.,.,.,
CC(C)(C)c1ccc(-c2conc2N)cc1,0,46,59*,55*,-76,43*,69*,66*,48,47*,tim10-1 conf=41*
N#Cc1cc2c(nc1SCc1nc3ccccc3[nH]1)CCC2,.,35,66*,42*,10,73*,79*,.,.,67*,tim10-1 conf=35*
COc1cc(CNCCc2ccccc2)ccc1OCc1ccc(Cl)nc1,2,7,50*,2,19,55*,42,46,51*,-4,
Cc1cc(C)c(C#N)c(SCc2nc3ccccc3[nH]2)n1,1,28,54*,0,16,44*,44,36,41,36*,
O=C(Nc1cccc(F)c1)c1ccc2c(c1)OCCO2,-1,45,67*,27,12,41*,70*,62*,60*,53*,
COCCNC(=O)/C(C#N)=C/c1ccc(-c2ccc(OC)cc2[N+](=O)[O-])o1,-2,-8,-9,-13,2,-6,.,.,.,.,
SMILES,V-ATPase pHluor,tim23-1 inh,NALP3 yeast inh,tim10-1 inh,NALP1 inh,TIM10 inh,NALP3 yeast conf,Casp1 ASC ctr,NALP3 retest,TIM10 conf,others
CN(CC1COc2ccccc2O1)C(=O)c1ccc(N(C)C)cc1 (stereo unspecified),2,32,2,4,-10,10,.,.,.,.,
Cc1nn(C(C)C(=O)NCCCc2ccccc2)c(=O)c2cc3occc3n12 (stereo unspecified),3,2,4,14,16,3,.,.,.,.,
C#CCOc1ccc(Cl)cc1/C=N/O,2,13,-15,13,-10,-2,.,.,.,.,
NS(=O)(=O)c1ccc(NC(=O)Nc2ccc(Cl)cc2)cc1,2,2,17,13,-2,10,.,.,.,.,
Fc1ccc(CSc2nnc(-c3cnccn3)n2Cc2ccco2)cc1,-3,42,-123,30,7,41*,-21,.,.,26,
N#Cc1nc(COc2ccccc2)oc1N1CCCCCC1,0,18,52*,18,-13,75*,71*,50,37,4,
CN(C(=O)c1ccccc1C(=O)OCC(=O)c1ccccc1)c1ccccc1,5,19,11,-6,.,0,.,.,.,.,
O=C(O)c1ccc(CNCc2cc(Cl)ccc2O)cc1,1,9,14,10,.,1,.,.,.,.,
CCn1c2c(c3cc(Cl)ccc31)CCCC2=O,3,-2,44,13,22,-26,.,.,.,.,
O=C(OCC(=O)c1c[nH]c2ccccc12)c1ccc([N+](=O)[O-])s1,-2,17,84*,40*,-2,73*,91*,86*,92*,84*,tim10-1 conf=53*
COc1cccc(CNC(=O)CS(=O)(=O)Cc2nc(-c3ccc(C)cc3)oc2C)c1OC,-3,32,-12,25,-4,10,.,.,.,.,
CCC(C)C(NC(=O)OC(C)(C)C)C(=O)NC(Cc1ccccc1)C(=O)OC (stereo unspecified),1,15,-4,23,-3,4,.,.,.,.,
Cc1sc(NC(=O)c2cccs2)nc1-c1ccccc1,5,33,68*,15,-27,47*,67*,55*,46,28,
COc1ccc(CNC(=O)C/C(C)=N/NC(=O)c2ccccc2OC)cc1,4,8,11,-1,14,-10,.,.,.,.,
O=C(CCc1ccccc1)N1CCCC(Nc2ccc(F)cc2)C1 (stereo unspecified),0,24,7,20,5,0,.,.,.,.,
